HT1080 IDH1KD tx: kills HT-1080 cells with IDH1 knockdown; Potency, µM (doses to about 46.1 µM), for the others: at the top dose activity, negative = toxicity, usual class: cytotoxic; HT-1080 IDH1 knockdown viability, ATP luminescence, 48 h; hit rate 2% among 360,000;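 further: potency means the concentration at half of the fitted maximal effect; 0% = DMSO wells and -100% = cell-free medium wells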
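Luminescent ATP read-out (CellTiter-Glo, 10 min at room temperature) after 48 h compound exposure at 37 °C gave viability of IDH1-knockdown HT-1080 cells. Activity was normalised to DMSO and cell-free wells, then fitted as concentration-response curves.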
IL1B secr inh: blocks inflammasome-driven IL-1 beta release; hit rate 4.7% among 360,000; activity change, % at 57.5 µM; THP-1 LPS/ATP IL-1B secretion, AlphaLISA, 16 h; hits give low values; AID 743279; in the data active means activity change below about -50%; inconclusive means mostly about -30% to -49%
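Secreted IL-1B measured by AlphaLISA bead assay after 16 h compound exposure of THP-1 cells; compounds (final up to 57.5 uM) added 1 h before LPS (250 ng/mL) and ATP (1.25 mM) stimulation; lower signal means less secretion.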
HT1080NT lethal: kills 2HG-producing HT-1080-NT fibrosarcoma cells. HT-1080-NT fibrosarcoma viability, CellTiter-Glo ATP luminescence, 48 h. Potency, µM (highest dose often 46.1 µM), for inactives: at the highest dose activity, negative = less viability, hits mostly cytotoxic. hit rate 1.6% among 360,000. AID 686970;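 further: NT is the 2HG producing partner of a matched IDH1 knockdown line; potency means the concentration at half of the fitted maximal effect; 0% = DMSO-treated cells and -100% = media-only wells without cells; nearly all actives have a fitted effect of over 55% in size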
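Compounds were tested in concentration-response format on HT-1080-NT cells for 48 hours at 37 degrees C. Cell viability came from CellTiter-Glo luminescence; curves were classified by r2, response magnitude and activity.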
ELG1 repair inh: inhibitors of ELG1-dependent DNA repair in HEK293T cells; HEK293T ELG1-luciferase reporter, luminescence, 16 h; DNA damage induced by 5-fluorouridine; Potency, µM (series often up to 46.1 µM), for inactives: at the highest dose activity change, negative = inhibition, most hits filed as inhibitors; hit rate 2.3% among 330,000; further: potency means the concentration at half of the fitted maximal effect; nearly all actives have a fitted effect of over 55% in size
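Cells (2,000 per well) received 5-fluorouridine plus test compound or DMSO and were incubated 16 hr at 37 °C, 5% CO2. Luciferase activity was read by luminescence 30 min after ONE-Glo addition; signal suppression marked inhibition of damage-induced ELG1 function.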
TDP1 cell CPT: growth inhibition of DT40 Tdp1-/-;hTDP1 cells with camptothecin (screen for TDP1 inhibitors). chicken DT40 Tdp1-/-;hTDP1 cells + 20 nM CPT, ATP luminescence, 48 h. Potency, µM (top dose mostly 46.2 µM), inactives show at the top dose activity change, negative = growth inhibition, actives largely listed as inhibitors. hit rate 12% among 420,000; further: potency means the concentration at half of the fitted maximal effect; nearly all actives have a fitted effect of over 55% in size
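Cell growth measured by CellTiter-Glo luminescence after a minimum 48 h, 37 C compound exposure with 20 nM CPT in Tdp1-knockout DT40 cells stably expressing hTDP1, seeded 400/well; qHTS titration format.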
DT40 TDP1 no CPT: qHTS for Inhibitors of human tyrosyl-DNA phosphodiesterase 1 (TDP1): qHTS in cells in absence of CPT; DT40 Tdp1-/- hTDP1 cells, no CPT, ATP luminescence, 48 h; Potency, µM (titrated, usually from 46.2 µM), inactives show at the top dose activity change, negative = growth inhibition, usual class: inhibitors; hit rate 15% among 420,000; AID 686978, 2013; further: potency means the concentration at half of the fitted maximal effect; nearly all actives have a fitted effect of over 55% in size
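Growth kinetics read by CellTiter-Glo luminescence after ≥48 hr at 37 °C. Cells: DT40 Tdp1-/- stably carrying human TDP1, 400 per well, compound exposure in the absence of CPT (DMSO vehicle).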
* hit, by the source's call; ! = not confirmed by another sample. Hits are enriched below; roughly 19% of the tested compounds scored in any of these assays. Unless noted, the call rests on the fitted dose curve; in most records, active means well fitted curve in the direction sought with a large enough effect; inconclusive means small, poorly fitted or top-dose-only effect, or another doubt; inactive means no such curve, though single readings can be large; an effect the other way counts as inactive or inconclusive. Unless noted, on the % scale 0 is the no-effect control and ±100 the full control effect.

Results for COc1ccc(Cl)c2c1[nH]c1nc(SCc3ccccn3)nnc12 ?
HT1080 IDH1KD tx: -26%; IL1B secr inh: -82*; HT1080NT lethal: -21%; ELG1 repair inh: inconclusive; TDP1 cell CPT: inconclusive; DT40 TDP1 no CPT: 26µM*

How did Cc1c(Cl)cccc1NC(=O)CC(c1cccs1)N1Cc2ccccc2C1=O (stereo unspecified) do in these assays?
TDP1 cell CPT: 16µM*; DT40 TDP1 no CPT: inconclusive

Results for CCOc1ccc2oc(C(=O)NCC(c3ccco3)N(C)C)c(C)c2c1 (stereo unspecified) ?
HT1080 IDH1KD tx: 3%; IL1B secr inh: -6; HT1080NT lethal: 0%; ELG1 repair inh: -13%; TDP1 cell CPT: 16µM*; DT40 TDP1 no CPT: 23µM*

Results for O=C(CSc1nnc(SCC(=O)c2ccco2)s1)c1ccco1 ?
HT1080 IDH1KD tx: 8%; IL1B secr inh: 15; HT1080NT lethal: 5%; ELG1 repair inh: 26%; TDP1 cell CPT: 23µM*; DT40 TDP1 no CPT: 10µM*

How did COc1ccc(N2CC(NC(=O)/C=C\c3ccc4c(c3)OCO4)CC2=O)cc1 (stereo unspecified) do in these assays?
TDP1 cell CPT: -20%; DT40 TDP1 no CPT: 2%

How did O=C(NCc1ccco1)Nc1ccc([N+](=O)[O-])cc1 do in these assays?
HT1080 IDH1KD tx: 3%; IL1B secr inh: inconclusive; HT1080NT lethal: 1%; ELG1 repair inh: -4%; TDP1 cell CPT: -14%; DT40 TDP1 no CPT: inconclusive

How did CNc1cc(OC)c(C(=O)N[C@H]2CCN(Cc3ccccc3)[C@H]2C)cc1Cl do in these assays?
TDP1 cell CPT: 11µM*; DT40 TDP1 no CPT: 12µM*

What do the screens show for `O=C(CN1C(=O)C2C3C=CC(C3)C2C1=O)OCC(=O)c1ccc(Cl)c([N+](=O)[O-])c1` (stereo unspecified)?
HT1080 IDH1KD tx: -14%; IL1B secr inh: -78*; HT1080NT lethal: 3%; TDP1 cell CPT: 21µM*; DT40 TDP1 no CPT: inconclusive

Results for COc1cc(/C=C/C(=O)N2CC(C)OC(C)C2)cc(OC)c1OC (stereo unspecified) ?
HT1080 IDH1KD tx: -2%; IL1B secr inh: 34; HT1080NT lethal: 16%; ELG1 repair inh: -3%; TDP1 cell CPT: 0%; DT40 TDP1 no CPT: -8%

What do the screens show for `Cc1cc(C)cc(OCC(O)CN2CCC(CN3C(=O)c4cccc5cccc(c45)C3=O)CC2)c1` (stereo unspecified)?
HT1080 IDH1KD tx: 18µM*; IL1B secr inh: -81*; HT1080NT lethal: 18µM*; ELG1 repair inh: inconclusive; TDP1 cell CPT: 15µM*; DT40 TDP1 no CPT: inconclusive

How did COc1cccc(CNC(=O)CCc2c(C)nn(-c3ccc(N4CCOCC4)nn3)c2C)c1 do in these assays?
TDP1 cell CPT: -23%; DT40 TDP1 no CPT: -19%

How did COc1cccc(NC(=O)Cn2cnc3c(oc4nc5c(cc43)CCCC5)c2=O)c1 do in these assays?
HT1080 IDH1KD tx: 5%; IL1B secr inh: 0; HT1080NT lethal: -3%; ELG1 repair inh: inconclusive; TDP1 cell CPT: -10%; DT40 TDP1 no CPT: 23%

How did COc1ccc(C(C(=O)NC2CCCCC2)N(Cc2cccnc2)C(=O)c2snc(C(N)=O)c2N)cc1 (stereo unspecified) do in these assays?
HT1080 IDH1KD tx: -4%; IL1B secr inh: 7; HT1080NT lethal: -21%; ELG1 repair inh: -9%; TDP1 cell CPT: -20%; DT40 TDP1 no CPT: -10%

What do the screens show for `Cc1cc(C)c(C#N)c(SCC(=O)c2ccc(Cl)cc2Cl)n1`?
HT1080 IDH1KD tx: inconclusive; IL1B secr inh: -93*; HT1080NT lethal: inconclusive; ELG1 repair inh: inconclusive; TDP1 cell CPT: inconclusive; DT40 TDP1 no CPT: 16µM*

What do the screens show for `Cc1ccc2cc(C#N)c(NCCNC(=O)C3CC3)nc2c1C`?
HT1080 IDH1KD tx: -7%; IL1B secr inh: inconclusive; HT1080NT lethal: -3%; ELG1 repair inh: 21µM*; TDP1 cell CPT: 15µM*; DT40 TDP1 no CPT: 7.3µM*

How did COc1ccc(N/N=C(/C#N)S(=O)(=O)C(C)(C)C)cc1 do in these assays?
HT1080 IDH1KD tx: 0%; IL1B secr inh: 7; HT1080NT lethal: 3%; ELG1 repair inh: -6%; TDP1 cell CPT: 6%; DT40 TDP1 no CPT: 2%

Results for CCn1c(-c2ccccc2F)nc2cc(NC(C)=O)cc(C(=O)N(C)Cc3c(C)nc4ccccn34)c21 ?
TDP1 cell CPT: 9%; DT40 TDP1 no CPT: inconclusive

What do the screens show for `C=C1CC[C@H](O)C/C1=C/C=C1\CCC[C@]2(C)C([C@H](C)CCCC(C)(C)O)CC[C@@H]12` (stereo partly specified)?
TDP1 cell CPT: 0.046µM*!; DT40 TDP1 no CPT: 0.021µM*!

What do the screens show for `CCN(Cc1nc2ccccc2c(=O)[nH]1)C(=O)c1cccc(S(=O)(=O)N2CCc3ccccc32)c1`?
HT1080 IDH1KD tx: -19%; IL1B secr inh: 19; HT1080NT lethal: -13%; ELG1 repair inh: inconclusive; TDP1 cell CPT: inconclusive; DT40 TDP1 no CPT: 16µM*

What do the screens show for `CCOc1cc(C(=O)N2CCC(CC3CC(c4ccccc4)=NO3)(C(=O)NCc3ccc(OC)cc3)CC2)cc(OCC)c1OCC` (stereo unspecified)?
HT1080 IDH1KD tx: -2%; IL1B secr inh: inconclusive; HT1080NT lethal: -2%; TDP1 cell CPT: inconclusive; DT40 TDP1 no CPT: 16µM*

How did Cc1ccccc1C(NC(=O)C1CCN(Cc2ccc(Oc3ccccc3)cc2)CC1)c1ccsc1 (stereo unspecified) do in these assays?
HT1080 IDH1KD tx: inconclusive; IL1B secr inh: inconclusive; HT1080NT lethal: 21µM*; TDP1 cell CPT: 18µM*; DT40 TDP1 no CPT: 18µM*

Results for CCNCc1ccccc1OCc1ccccc1 ?
HT1080 IDH1KD tx: -7%; IL1B secr inh: -5; HT1080NT lethal: -11%; ELG1 repair inh: -11%; TDP1 cell CPT: -24%; DT40 TDP1 no CPT: 8%

How did COc1cc(CNCc2cccs2)ccc1OCC(=O)NC(C)(C)C do in these assays?
HT1080 IDH1KD tx: -18%; IL1B secr inh: -4; HT1080NT lethal: -20%; ELG1 repair inh: -13%; TDP1 cell CPT: -13%; DT40 TDP1 no CPT: -18%

What do the screens show for `COc1ccccc1NC(=O)c1oc2ccccc2c1NC(=O)COc1cccc(C)c1`?
TDP1 cell CPT: -9%; DT40 TDP1 no CPT: 1%

How did CCCn1nnc(NC(=S)NC(=O)C(C)(C)C)n1 do in these assays?
HT1080 IDH1KD tx: 1%; IL1B secr inh: 16; HT1080NT lethal: 14%; ELG1 repair inh: inconclusive; TDP1 cell CPT: inconclusive; DT40 TDP1 no CPT: inconclusive
